Activity calls are given as the source filed them. Cut-off not given; nearly all actives show IC50 up to about 12 µM.

The experiment is described as follows: mitochondrial permeability transition pore inhibitors, dose response, biochemical, absorbance, isolated mitochondria, dry powder samples (AID 720722). The following applies: isolated mitochondria swelling.
On to `C=CCNCCOc1ccc(C(C)(C)c2ccccc2)cc1`, for which the IC50 (usually the concentration at which inhibition is half-maximal) was 12.4 µM (active).

For the molecule `Cc1ccc2nc(N(CCCN(C)C)C(=O)CCc3ccccc3)sc2c1`, the IC50 was 1.58 µM (active).

Regarding `C=CCNCCOCCOc1ccc(Cl)cc1C(C)(C)C`, the IC50 is 4.04 µM (active).

`CCN(CC)CCCN=Cc1c(O)n(Cc2ccccc2)c(=O)c2ccccc12`: the IC50 is 3.34 µM (active).

As to `COCCCNCCCOc1ccc(Cl)cc1C(C)(C)C`, the concentration for half-maximal inhibition (IC50) was 4.04 µM (active).

Turning to `COc1ccc(C)c2sc(N(CCCN(C)C)C(=O)CS(=O)(=O)c3ccc(F)cc3)nc12`, the half-inhibitory concentration (IC50) was 3.9 µM (active).

Consider `CN1CCC[C@@H]1CCO[C@](C)(c1ccccc1)c1ccc(Cl)cc1`, for which the IC50 was 4.43 µM (active).

Consider `CCN(CC)c1ccc(NC(=O)c2cc(Cl)ccc2OC)cc1`, for which the IC50 was 5.7 µM (active).

With `COc1ccc(-n2cc(CNC3CCN(C)CC3)c(-c3cccc(F)c3)n2)cc1`, the IC50 was 2.03 µM (active).

Consider `CC1CCCN(CCC(=O)c2ccc(Br)cc2)C1` (stereo not given), for which the IC50 was 3.14 µM (active).

For `COc1ccc(Cl)cc1C(=O)Nc1ccc(CN2CCCCC2)cc1`, the IC50 is 5.08 µM (active).

In the case of `COc1cc(NC(=O)c2cc(-c3cccc(O)c3)on2)cc(OC)c1OC`, the IC50 was 0.391 µM (active).

For `N=c1sccn1CC(=O)Nc1cccc(Oc2ccccc2)c1`, the IC50 was 2.92 µM (active).

Consider `CCOC(=O)N1CCN(S(=O)(=O)c2ccc(C(=O)N(CCCN(C)C)c3nc4c(C)c(C)ccc4s3)cc2)CC1`, for which the IC50 is 5.28 µM (active).

Turning to `O=C(CC1NCCc2ccccc21)Nc1ccc(Cl)cc1` (stereo not given), the IC50 was 2.78 µM (active).

As to `Cc1cc(C)c2nc(N(CCCN(C)C)C(=O)C3=COCCO3)sc2c1`, the IC50 was 3.11 µM (active).

Take `N#Cc1c(NCCN)nc(-c2ccco2)c2c1CCCC2`: the IC50 was 8.12 µM (active).

As to `CNCCC=C1c2ccccc2CCc2ccccc21`, the IC50 is 8.45 µM (active).

Consider `Cc1ccc2nc(N(CCN(C)C)C(=O)/C=C/c3cccs3)sc2c1`, for which the IC50 is 3.33 µM (active).

With `CC(C)(C)c1ccccc1OCCCCCNCCO`, the IC50 is 3.67 µM (active).

Turning to `COC(=O)c1c(NC(=O)C2CCCCC2)sc2c1CC(C)(C)NC2(C)C`, the IC50 is 3.64 µM (active).

Take `Cc1cc(C)c2nc(N(CCCN(C)C)C(=O)c3ccc(S(=O)(=O)N4CCCCCC4)cc3)sc2c1`: the IC50 is 2.07 µM (active).

`C=CCNCCCOc1ccc(C)cc1Br`: the IC50 was 11.6 µM (active).

Turning to `CN(C)CCCN1c2ccccc2Sc2ccc(Cl)cc21`, the IC50 was 2.5 µM (active).

Consider `COc1cc(CNCCO)cc(Cl)c1OCc1ccccc1Cl`, for which the IC50 was 2.69 µM (active).

The record behind these values is PubChem BioAssay AID720722 (Molecular Libraries Program, Specialized Chemistry Center, …, 2013).
